Records with an inconclusive call do not appear. The source made the active and inactive calls. Calls follow the shape of the dose curve; as a rule, active = well fitted inhibition curve with a large enough effect; inconclusive = small, poorly fitted or top-dose-only effect; inactive = flat fitted curve, though single readings scatter.
Legend:
Assay in all cases: qHTS profiling for inhibitors of Plasmodium falciparum proliferation (AID 504749); also: nearly all actives have a fitted effect of over 60% in size
CP217 = conditions: P. falciparum in erythrocytes, SYBR Green DNA, 72 h; series mostly up to 28.7 µM
Outline: (§1)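 SYBR Green fluorescence (ex 485 nm, em 535 nm) reports parasite DNA after 72 h compound exposure of infected red cells at 0.3% parasitemia, 2.5% hematocrit; signal normalized to 0.29 uM artemisinin and vehicle wells.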

CP237 = conditions: P. falciparum in erythrocytes, SYBR Green DNA, 72 h; series mostly up to 28.7 µM
Outline: as §1

CP238 = conditions: P. falciparum in erythrocytes, SYBR Green DNA, 72 h; series mostly up to 28.7 µM
Outline: as §1

CP247 = conditions: P. falciparum in erythrocytes, SYBR Green DNA, 72 h; series mostly up to 28.7 µM
Outline: as §1

CP250 = conditions: P. falciparum in erythrocytes, SYBR Green DNA, 72 h; series mostly up to 12.8 µM
Outline: as §1

CP252 = conditions: P. falciparum in erythrocytes, SYBR Green DNA, 72 h; series mostly up to 12.8 µM
Outline: as §1

CP256 = conditions: P. falciparum in erythrocytes, SYBR Green DNA, 72 h; series mostly up to 28.7 µM
Outline: as §1

CP260 = conditions: P. falciparum in erythrocytes, SYBR Green DNA, 72 h; series mostly up to 28.7 µM
Outline: as §1

CP262 = conditions: P. falciparum in erythrocytes, SYBR Green DNA, 72 h; series mostly up to 28.7 µM
Outline: as §1

CP265 = conditions: P. falciparum in erythrocytes, SYBR Green DNA, 72 h; series mostly up to 12.8 µM
Outline: as §1

CP268 = conditions: P. falciparum in erythrocytes, SYBR Green DNA, 72 h; series mostly up to 28.7 µM
Outline: as §1

CP269 = conditions: P. falciparum in erythrocytes, SYBR Green DNA, 72 h; series mostly up to 28.7 µM
Outline: as §1

CP286 = conditions: P. falciparum in erythrocytes, SYBR Green DNA, 72 h; series mostly up to 28.7 µM
Outline: as §1

CP291 = conditions: P. falciparum in erythrocytes, SYBR Green DNA, 72 h; series mostly up to 28.7 µM
Outline: as §1

CP297 = conditions: P. falciparum in erythrocytes, SYBR Green DNA, 72 h; series mostly up to 28.7 µM
Outline: as §1

CP305 = conditions: P. falciparum in erythrocytes, SYBR Green DNA, 72 h; series mostly up to 28.7 µM
Outline: as §1

CP315 = conditions: P. falciparum in erythrocytes, SYBR Green DNA, 72 h; series mostly up to 28.7 µM
Outline: as §1

CP325 = conditions: P. falciparum in erythrocytes, SYBR Green DNA, 72 h; series mostly up to 28.7 µM
Outline: as §1

CP329 = conditions: P. falciparum in erythrocytes, SYBR Green DNA, 72 h; series mostly up to 28.7 µM
Outline: as §1

CP335 = conditions: P. falciparum in erythrocytes, SYBR Green DNA, 72 h; series mostly up to 12.8 µM
Outline: as §1

DFO2036 = conditions: P. falciparum in erythrocytes, SYBR Green DNA, 72 h; series mostly up to 28.7 µM
Outline: as §1

DIV14 = conditions: P. falciparum in erythrocytes, SYBR Green DNA, 72 h; series mostly up to 28.7 µM
Outline: as §1

DIV17 = conditions: P. falciparum in erythrocytes, SYBR Green DNA, 72 h; series mostly up to 28.7 µM
Outline: as §1

DIV30 = conditions: P. falciparum in erythrocytes, SYBR Green DNA, 72 h; series mostly up to 28.7 µM
Outline: as §1

Dd2 = conditions: P. falciparum in erythrocytes, SYBR Green DNA, 72 h; series mostly up to 28.7 µM
Outline: as §1

ECU = conditions: P. falciparum in erythrocytes, SYBR Green DNA, 72 h; series mostly up to 28.7 µM
Outline: as §1

FAB9 = conditions: P. falciparum in erythrocytes, SYBR Green DNA, 72 h; series mostly up to 28.7 µM
Outline: as §1

GB4 = conditions: P. falciparum in erythrocytes, SYBR Green DNA, 72 h; series mostly up to 28.7 µM
Outline: as §1

HB3 = conditions: P. falciparum in erythrocytes, SYBR Green DNA, 72 h; series mostly up to 28.7 µM
Outline: as §1

ICS = conditions: P. falciparum in erythrocytes, SYBR Green DNA, 72 h; series mostly up to 28.7 µM
Outline: as §1

JCK = conditions: P. falciparum in erythrocytes, SYBR Green DNA, 72 h; series mostly up to 28.7 µM
Outline: as §1

N140 = conditions: P. falciparum in erythrocytes, SYBR Green DNA, 72 h; series mostly up to 28.7 µM
Outline: as §1

P93_24 = conditions: P. falciparum in erythrocytes, SYBR Green DNA, 72 h; series mostly up to 28.7 µM
Outline: as §1

P94_40 = conditions: P. falciparum in erythrocytes, SYBR Green DNA, 72 h; series mostly up to 28.7 µM
Outline: as §1

PAD = conditions: P. falciparum in erythrocytes, SYBR Green DNA, 72 h; series mostly up to 28.7 µM
Outline: as §1

PC15 = conditions: P. falciparum in erythrocytes, SYBR Green DNA, 72 h; series mostly up to 28.7 µM
Outline: as §1

PC26 = conditions: P. falciparum in erythrocytes, SYBR Green DNA, 72 h; series mostly up to 28.7 µM
Outline: as §1

PC49 = conditions: P. falciparum in erythrocytes, SYBR Green DNA, 72 h; series mostly up to 28.7 µM
Outline: as §1

SC27B = conditions: P. falciparum in erythrocytes, SYBR Green DNA, 72 h; series mostly up to 28.7 µM
Outline: as §1

TAB109 = conditions: P. falciparum in erythrocytes, SYBR Green DNA, 72 h; series mostly up to 12.8 µM
Outline: as §1

TAB113 = conditions: P. falciparum in erythrocytes, SYBR Green DNA, 72 h; series mostly up to 28.7 µM
Outline: as §1

TAB165 = conditions: P. falciparum in erythrocytes, SYBR Green DNA, 72 h; series mostly up to 28.7 µM
Outline: as §1

W2 = conditions: P. falciparum in erythrocytes, SYBR Green DNA, 72 h; series mostly up to 12.8 µM
Outline: as §1

Measured: Potency

C[C@]12CC[C@H](OS(=O)(=O)O)CC1=CCC1C2CC[C@]2(C)C(=O)CC[C@@H]12 (stereo partly drawn)
inactive: CP217 | CP237 | CP238 | CP247 | CP250 | CP252 | CP256 | CP260 | CP262 | CP265 | CP268 | CP269 | CP286 | CP291 | CP297 | CP305 | CP315 | CP325 | CP329 | CP335 | DFO2036 | DIV14 | DIV17 | DIV30 | Dd2 | ECU | FAB9 | GB4 | HB3 | ICS | JCK | N140 | P93_24 | P94_40 | PAD | PC15 | PC26 | PC49 | SC27B | TAB109 | TAB113 | TAB165 | W2

Reference: PubChem BioAssay (NCATS)
